Here are results for 16 compounds from the supplement of paper PMC7057948, “A genome-wide approach for identification and characterisation of metabolite-inducible systems” (Nature Communications, 2020).

Each structure is given as a SMILES string.

The assay deals with HpdR/P_H16_RS18295 3-hydroxypropanoate biosensor (pEH010). Nature of the assay: relative induction of RFP reporter vs primary effector; higher = stronger activation. The conditions noted are these: inducer concentration 5 mM; 6 h; Cupriavidus necator H16; minimal medium + 0.4% gluconate. How it is done:
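Orthogonality screen of 21 primary inducers against 21 transcription factor/inducible promoter–mRFP biosensors in C. necator H16 in minimal medium, robotic 96-well format, 5 mM inducer, 30 °C. OD-normalised RFP fluorescence was read 6 h later and expressed as relative induction (%) = 100 × (FL compound − FL uninduced)/(FL primary inducer − FL uninduced); mean of n=4. Cognate pairs (100% by definition) omitted.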
Turning to `O=C(O)c1ccc(O)c(O)c1` [3,4-dihydroxybenzoate], the “relative induction of RFP reporter” value was -0.0358%.

Regarding `O=C(O)c1ccccc1O` [salicylate], the “relative induction of RFP reporter” value is 0.195%.

Take `O=C(O)C1CCCCC1` [cyclohexane-1-carboxylate]: the “relative induction of RFP reporter” value is -0.461%.

For the compound `O=C(O)C(O)C(O)C(=O)O` (stereo unspecified) [tartrate], the “relative induction of RFP reporter” value was -0.0938%.

As to `O=c1[nH]c(=O)c2nc[nH]c2[nH]1` [xanthine], the “relative induction of RFP reporter” value stood at 0.1%.

As for `C=C(CC(=O)O)C(=O)O` [itaconate], the “relative induction of RFP reporter” value was -0.14%.

Consider `N[C@@H](Cc1ccc(O)cc1)C(=O)O` [L-tyrosine], for which the “relative induction of RFP reporter” value was -0.292%.

Regarding `OC1OC[C@H](O)[C@H](O)[C@H]1O` (mixture of isomers) [L-arabinose], the “relative induction of RFP reporter” value worked out at 0.017%.

For the compound `NCCC(=O)O` [β-alanine], the “relative induction of RFP reporter” value was 0.231%.

In the case of `O=C(O)c1ccccc1` [benzoate], the “relative induction of RFP reporter” value is -0.293%.

Consider `CC(=O)C(C)O` (stereo unspecified) [acetoin], for which the “relative induction of RFP reporter” value was -0.347%.

As to `Nc1ccccc1C(=O)C[C@H](N)C(=O)O` [L-kynurenine], the “relative induction of RFP reporter” value is -0.129%.

`N[C@@H](Cc1ccccc1)C(=O)O` [L-phenylalanine]: the “relative induction of RFP reporter” value is -0.399%.

As for `O=C(O)CS(=O)(=O)O` [sulfonatoacetate], the “relative induction of RFP reporter” value was -0.0436%.

With `O=C(O)C(=O)c1ccccc1` [phenylglyoxylate], the “relative induction of RFP reporter” value was -0.296%.

Consider `O=CO` [formate], for which the “relative induction of RFP reporter” value was found to be 0.0754%.
